# Sampled rows, rich in hits. Any-hit rate of the full collection: about 12%.
# USP17 block – human USP17-like deubiquitinase inhibition. A8MUK1. purified USP17, Ub-rhodamine cleavage fluorescence, 3 h. inhibition, % at 50 µM. 6.5% of 47,000 active. AID 1645855
# USP30 block – human USP30 deubiquitinase inhibition; 5.3% of 47,000 active; inhibition, % at 25 µM; Q70CQ3; purified USP30, Ub-rhodamine cleavage fluorescence; AID 1645860
# USP28 block – blocks human USP28 ubiquitin-rhodamine cleavage | Q96RU2 | purified USP28, Ub-rhodamine cleavage fluorescence, 30 min | inhibition, % at 25 µM | 3% of 47,000 active | AID 1645857
# OTUD3 block – blocks human OTUD3 ubiquitin-rhodamine cleavage | inhibition, % at 25 µM | 0.7% of 47,000 active | purified OTUD3, Ub-rhodamine fluorescence, 2 h | AID 1645858 | Q5T2D3
# Target sequence (Q5T2D3 whole entry, looked up): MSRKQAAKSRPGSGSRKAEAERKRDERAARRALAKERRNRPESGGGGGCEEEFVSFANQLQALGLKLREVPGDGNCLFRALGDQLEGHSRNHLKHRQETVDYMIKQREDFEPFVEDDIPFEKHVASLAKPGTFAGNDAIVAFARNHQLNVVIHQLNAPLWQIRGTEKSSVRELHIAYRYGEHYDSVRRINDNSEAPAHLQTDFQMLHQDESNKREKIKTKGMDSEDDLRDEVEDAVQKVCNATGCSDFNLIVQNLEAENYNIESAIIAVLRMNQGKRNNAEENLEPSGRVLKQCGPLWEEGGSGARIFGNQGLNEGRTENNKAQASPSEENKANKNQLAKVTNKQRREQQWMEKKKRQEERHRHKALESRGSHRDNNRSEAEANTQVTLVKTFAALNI
# * marks the source's active call; other numbers are inactive results; i = inactive; / = no result shown. No stated cut-off is given here; in the data, active means inhibition above about 30%; inactive means the rest.
SMILES,USP17 block,USP30 block,USP28 block,OTUD3 block
Cc1cc(CN2CC[C@H]3O[C@H](C(=O)NCc4ccco4)CC[C@H]32)no1,-34,-30,-16,-17
O=S(=O)(Nc1ccc(N2CCCCC2)cc1)c1cccc(F)c1,-12,-28,-6,-11
COC(=O)c1ccc(S(=O)(=O)N(Cc2cc3ccc(C)c(C)c3[nH]c2=O)C2CCCC2)cc1,-1,-14,-10,-3
Cc1cccc(CN2C(=O)N(Cc3ccccc3)S(=O)(=O)c3ccccc32)c1,7,34*,15,17
O=C(NC1CC1)c1cc(-c2cccnc2)n(-c2ccccc2)n1,16,31*,16,12
O=C(Nc1ccc2c(N3CCOCC3)ncnc2c1)c1ccc(F)cc1,-6,-8,-7,-3
Cn1c(C(=O)NCCc2ccc(S(N)(=O)=O)cc2)cc2sc(Cl)cc21,24,2,41*,-15
COc1ccc(CCn2cnc3c([nH]c4ccccc43)c2=O)cc1,34*,96*,35*,11
COc1ccc(OC)c(CCNC(=O)c2ccc3c(=O)n4c(nc3c2)CCCC4)c1,12,17,14,13
Cc1cc(F)ccc1NC(=O)Cn1c(C)cc(C)c1-c1nc(C2CC2)no1,48*,-7,4,0
Cc1cc(C(=O)COC(=O)c2ccc[nH]c2=O)c(C)n1-c1ccc2c(c1)OCO2,67*,-30,0,-6
CCOc1ccccc1NC(=O)COC(=O)C(c1ccccc1)c1ccccc1,22,6,21,34*
Cc1ccccc1-c1nc(SCC(=O)N2CCCC2)c2c(=O)n(C)c(=O)n(C)c2n1,9,43*,0,6
COc1ccccc1NC(=O)c1nnn(Cc2nc(-c3ccc(C)cc3)oc2C)c1N,4,-22,-2,-15
Cc1cc(C)cc(N(CC(=O)NCc2ccc3c(c2)OCO3)C(=O)c2ccc3c(c2)OCCO3)c1,24,36*,19,13
CN(Cc1ccccc1)S(=O)(=O)c1ccc2[nH]cc(C(=O)NCc3cccs3)c(=O)c2c1,60*,-33,-9,-8
COc1cccc2cc(C(=O)Nc3ccc4c(c3)OCCO4)oc12,1,1,51*,2
COc1ccc(N2CCCS2(=O)=O)cc1NC(=O)c1ccccc1OC,11,0,35*,-2
COc1ccccc1CNC(=O)CCn1c(=O)c2ccccc2n(Cc2cccc([N+](=O)[O-])c2)c1=O,6,28,7,9
COc1ccc(CNC(=O)CSCc2nc(-c3cccc(C)c3)oc2C)cc1,12,0,8,0
O=C(N[C@@H]1C[C@H](O)[C@@H](N2CCN(c3ccccc3)CC2)[C@@H]1O)c1cnco1,6,2,4,9
Cc1ccc2nc(SCc3cn4c(C)cccc4n3)[nH]c2c1,-8,15,14,2
CCc1nnc(NC(=O)c2nnn(-c3ccccc3Cl)c2C)s1,11,37*,60*,17
CCC(NS(=O)(=O)c1ccc(S(=O)(=O)N2CCOCC2)cc1)C12CC3CC(CC(C3)C1)C2 (centres undefined),14,33*,27,13
CCN1CCCC1CNC(=O)Cn1ncn2nc(-c3ccc(OC)cc3)cc2c1=O (centres undefined),17,-13,-7,0
SMILES,USP17 block,USP30 block,USP28 block,OTUD3 block
CN1CCCN(C(=O)c2c3c(NCc4ccccc4)ncnc3n3ccccc23)CC1,-103,-411,-120,-86
Cc1sc(-c2ccccn2)nc1OC(=O)c1cccc(Cl)c1Cl,77*,82*,23,11
Cn1c(C(=O)NCCc2c[nH]c3ccccc23)cc2sccc21,11,-1,39*,-7
Cc1ccc(NC(=O)Cn2cnc(S(=O)(=O)N3CCCC3)c2)cc1C,-12,22,10,9
O=C(c1ccco1)C1C2C(=O)N(c3cccc(C(F)(F)F)c3)C(=O)C2C2c3ccccc3C=CN12 (centres undefined),-128,i,-193,-156
O=c1ccc(-c2noc(-c3ccc4cc[nH]c4c3)n2)c[nH]1,59*,-273,11,-20
CN(Cc1c(F)cccc1Cl)c1nc(C(F)(F)F)nc2ccccc12,27,13,18,8
Cc1cc(C)c2sc(N(CCCn3ccnc3)C(=O)Cc3ccccc3)nc2c1,/,92*,40*,35*
O=C(O)c1nccnc1C(=O)N1CCc2ccccc2C1,78*,8,46*,22
Cn1cncc1-c1cncc(CC2CCN(C(=O)c3ccc4nc[nH]c4c3)CC2)n1,9,21,8,10
O=C(Nc1ccccc1Cl)c1cc(-c2ccncc2)n[nH]1,74*,92*,79*,13
CC(=O)Nc1ccc(SCc2nnc(-c3ccccc3)o2)cc1,-7,-2,45*,-5
CCc1ccc(NS(=O)(=O)c2cc(-c3[nH]ncc3C(=O)N3CCCCC3)oc2C)cc1,22,41*,1,0
O=C(COc1ccccc1)Nc1ccc2c(c1)CN(C(=O)c1ccco1)CC2,7,-5,26,-6
Cn1cc2c(n1)c(=O)n(Cc1ccc(F)cc1)c(=O)n2CC(=O)NCc1ccccc1,12,25,9,11
COc1cccc(N2CCN(c3cc(SCC(=O)N4CCOCC4)ncn3)CC2)c1,-4,-26,-6,-14
O=C(Cn1c(=O)c2ccccc2n(CC(=O)Nc2ccc(F)c(Cl)c2)c1=O)NCc1ccco1,62*,45*,39*,49*
Cc1nc(SCC(=O)Nc2cccc(Cl)c2)c2sc3nc4c(cc3c2n1)COC(C)(C)C4,34*,32*,15,11
COc1cc(O)c2c(c1)C1=CC(=O)C(O)=C[C@]1(C)OC2=O,46*,48*,36*,41*
CCOc1ccc(NC(=O)Cn2c(=O)n(CCCCCC(=O)NCc3ccc(F)cc3)c(=O)c3sccc32)cc1,43*,49*,21,32*
COc1ccc(-c2ccc(SCC(=O)Nc3ccc(F)cc3)nn2)cc1OC,17,21,-17,-18
CC(C)n1nccc1-c1cnc(CC2CCN(S(C)(=O)=O)CC2)cn1,13,31*,10,10
COc1cccc(NC(=O)CSc2nnc(-c3ccc(OC)c(OC)c3)c(-c3ccc(OC)c(OC)c3)n2)c1,-17,-22,-15,-7
CCC(=O)c1cn(CC(=O)NCCOc2ccc(Cl)cc2)c2ccccc12,-3,-7,-18,-13
COC(=O)[C@@H]1[C@H](O)[C@H](C)[C@H](O)[C@](C)(O)/C=C\C=C(/C)C(=O)Nc2c(C)c(OC(C)=O)c3c(c2O)C(=O)C(C)=C2OCOC(=C23)/C(C)=C/[C@@](C)(O)[C@H](O)[C@H](C)[C@@H]1OC(C)=O,0,1,-4,-8
SMILES,USP17 block,USP30 block,USP28 block,OTUD3 block
CCOc1cccc(NC(=O)c2ccc(S(=O)(=O)N3CCc4ccccc4C3)cc2)c1,53*,41*,21,19
CCOc1ncccc1C(=O)OCC(=O)c1ccc(C)c(C)c1,-6,-2,38*,3
COc1cc(CCNC(=O)Cc2cccc(Br)c2)ccc1OCc1ccccc1,23,48*,24,24
COc1ccc(OCC(=O)Nc2cc(F)c3nc(N4CCOCC4)ccc3c2)cc1,10,-65,0,-36
Cc1ccc(CNC(=O)[C@H](C)NC(=O)N2CCn3c2nc2ccccc23)cc1,65*,80*,47*,21
COc1ccccc1CNC(=O)[C@@H]1Cc2c([nH]c3ccccc23)C2c3ccccc3C(=O)N21 (some centres undefined),-21,-107,-22,-21
Cc1cc(C(=O)NCC2CCCO2)c2cccc(C)c2n1 (centres undefined),-32,-50,-7,-10
